Measured values: PubChem BioAssay AID1159580 (chemical genetic matrix, 2015)
Screen size: about 5,500 compounds; about 2,000 (36%) were called active. About 18% were inconclusive and are not listed. No stated cut-off is given here; in the data, active means normalized growth mostly below about 0.91 (no sharp cut-off); inconclusive means no clear call, values can overlap the other calls; inactive means mostly above about 0.92. This is one part of the list.

Assay: chemical genetic growth profiling, strain panel (AID 1159580);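 further: tested at 20 µM; growth read once vehicle control cultures reached saturation at 30 °C; 1 = growth at the plate median or of vehicle wells; lower values mean less growth of the strain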
Conditions: S. cerevisiae deletion strains, growth OD
[1] = locus YAL040C, strain CLN3, active compounds read low
[2] = locus YCL061C, strain MRC1 (second series), active compounds read low
[3] = locus YDR363W, strain ESC2, active compounds read low
[4] = locus YER002W, strain NOP16, active compounds read low
[5] = locus YNL175C, strain NOP13, active compounds read low
[6] = locus YNL197C, strain WHI3, active compounds read low
[7] = locus YNL224C, strain SQS1, active compounds read low
[8] = locus YOR083W, strain WHI5 (second series), active compounds read low

Measured: normalized growth

Nc1ncnc2c1ncn2[C@@H]1O[C@H](COP(=O)(O)CP(=O)(O)OP(=O)(O)O)[C@H](O)C1O (stereo not given in full)
inactive: [1] 1.08 | [2] 0.999 | [3] 1 | [4] 0.983 | locus YGR078C, strain PAC10, active compounds read low 1.02 | locus YJR075W, strain HOC1, active compounds read low 1.02 | locus YMR263W, strain SAP30, active compounds read low 1 | [5] 1 | [6] 1 | [7] 0.999 | [8] 1

Nc1ncnc2c1ncn2[C@@H]1O[C@H](CO)[C@H](O)C1O (stereo not given in full)
inactive: [1] 0.999 | [2] 0.998 | [3] 1.01 | [4] 1.01 | locus YNL153C, strain GIM3, active compounds read low 1.04 | [5] 1.02 | [6] 1.02 | [7] 1.02 | [8] 1.07
